Records with an inconclusive call do not appear. The source made the active and inactive calls.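 The calls were made as follows, unless noted: active = normalized viability below 100% at a tested concentration; inactive = the rest.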
Assays:
[1] = growth inhibition of DIPG glioma cells, dose response, cell-based, SU-DIPG-XVII, MIPE5.0, CellTiter-Glo, qHTS (AID 1347060; cut-off not given, nearly all actives have AC50 up to about 26 µM;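 as to AC50: cells exposed to compound for 48 hours before viability readout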); conditions: SU-DIPG-XVII viability, CellTiter-Glo ATP luminescence
[2] = growth inhibition of DIPG glioma cells, dose response, cell-based, SU-DIPG-XIII, MIPE4.0, CellTiter-Glo, qHTS (AID 1347061; cut-off not given, nearly all actives have AC50 up to about 37 µM;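 also: cells exposed to compound for 48 hours before readout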); conditions: SU-DIPG-XIII viability, CellTiter-Glo ATP luminescence
[3] = growth inhibition of DIPG glioma cells, dose response, cell-based, JHH-DIPG-1, MIPE4.0, CellTiter-Glo, qHTS (AID 1347062; cut-off not given, nearly all actives have AC50 up to about 27 µM); conditions: JHH-DIPG-1 viability, CellTiter-Glo ATP luminescence
[4] = viability loss in pontine glioma line – cell-based, SU-DIPG-XXV, MIPE5.0, CellTiter-Glo, qHTS, dose response (AID 1347065; cut-off not given, nearly all actives have AC50 up to about 26 µM;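 also: cells exposed to compound for 48 hours before ATP readout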); conditions: CellTiter-Glo ATP luminescence
[5] = SU-DIPG-VI glioma cell viability, MIPE4.0 library, CellTiter-Glo luminescence, qHTS (AID 1347066; cut-off not given, nearly all actives have AC50 up to about 30 µM;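 also: cells exposed to compound for 48 hours before readout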); conditions: CellTiter-Glo ATP luminescence
[6] = JHH-DIPG-1 glioma cell viability, MIPE5.0 library, CellTiter-Glo luminescence, qHTS (AID 1347067; cut-off not given, nearly all actives have AC50 up to about 26 µM;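 also: cells exposed to compound for 48 hours before readout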); conditions: JHH-DIPG-1 glioma viability, CellTiter-Glo ATP luminescence
[7] = growth inhibition of DIPG glioma cells, dose response, cell-based, SU-DIPG-IV, MIPE4.0, CellTiter-Glo, qHTS (AID 1347063; cut-off not given, nearly all actives have AC50 up to about 30 µM;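 also: compound exposure lasted 48 hours before the viability readout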); conditions: SU-DIPG-IV viability, CellTiter-Glo ATP luminescence
[8] = growth inhibition of DIPG glioma cells, dose response, cell-based, SU-DIPG-XIII, MIPE5.0, CellTiter-Glo, qHTS (AID 1347064; cut-off not given, nearly all actives have AC50 up to about 23 µM;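 as to AC50: cells exposed to compound for 48 hours before the viability read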); conditions: SU-DIPG-XIII viability, CellTiter-Glo ATP luminescence
[9] = SU-DIPG-XXV glioma cell viability, MIPE5.0 library, qHTS (AID 1347068; cut-off not given, nearly all actives have IC50 up to about 30 µM;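 also: cells exposed to compound for 48 hours before viability readout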)
[10] = modifiers of HSF1 nuclear foci, imaging, Selleck Cancer Library (AID 1347162; in the data active = plate-normalised HSF1 focus index below about 0.46); conditions: human cells, at 10 µM; SSMD: measured here: HSF1 foci SSMD mean; cell count: measured here: cell number; plate-normalised HSF1 focus index: stronger effect = lower value
[11] = ovarian cancer cell viability with rucaparib, profiling panel, oncology-focused library, rucaparib conditional (AID 1508598); conditions: patient-derived ovarian cancer cells, CellTiter-Glo viability, 144 h, stronger effect = lower value
[12] = sensitizers of A549 cells to miR-34 induction, primary screen, imaging, A549 dox-inducible miR-34, nuclei and caspase counts (AID 1347080;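 active = compounds whose cell count with miR-34 switched on is under 0.7 times the count with it off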); conditions: A549 miR-34 inducible, Hoechst nuclei count, 48 h
[13] = survival rescue of mitochondrial mutant cells in low glucose, primary screen, MELAS cybrids, Rieske KO mouse fibroblasts, CellTiter-Glo (AID 1508586;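 active = mean z-score across replicates of 1.96 or higher in either the MELAS or the Rieske mutant cell line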;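 also: z relative to plate mean and SD of compound and empty wells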)

C[C@]12CCC3=C4CCC(=O)C=C4CC[C@H]3[C@@H]1CC[C@@]2(O)CC#N
inactive: outcome [1] | outcome [2] | outcome [3] | outcome [4] | outcome [5] | outcome [6]

NC1(C(=O)N[C@@H](CCO)c2ccc(Cl)cc2)CCN(c2ncnc3[nH]ccc23)CC1
active: AC50 [1] 14.8 µM | AC50 [2] 14.8 µM | AC50 [7] 0.662 µM | AC50 [8] 1.48 µM | AC50 [4] 2.09 µM | IC50 [9] 3.72 µM

Cc1ccc([C@@H]2O[C@H](CO)[C@@H](O)[C@H](O)[C@H]2O)cc1Cc1ccc(-c2ccc(F)cc2)s1
0.238: SSMD [10]
active: viability ([11]; at 0.000305 µM, OCI-P5x cells, with rucaparib 20 µM, 100% = cells with rucaparib alone) 98.8% | viability ([11]; at 0.000305 µM, OCI-P5x cells, without rucaparib) 97.6% | viability ([11]; at 0.00122 µM, OCI-P5x cells, without rucaparib) 93.8% | viability ([11]; at 0.00488 µM, OCI-P5x cells, without rucaparib) 99.4%
7420: cell count [10]
inactive: outcome [1] | outcome [2] | outcome [3] | outcome [8] | outcome [5] | plate-normalised HSF1 focus index [10] 1.01 | viability ([11]; at 0.000305 µM, OCI-C5x cells, with rucaparib 10 µM, 100% = cells with rucaparib alone) 120% | viability ([11]; at 0.000305 µM, OCI-C5x cells, without rucaparib) 109% | viability ([11]; at 0.00122 µM, OCI-C5x cells, with rucaparib 10 µM, 100% = cells with rucaparib alone) 120% | viability ([11]; at 0.00122 µM, OCI-C5x cells, without rucaparib) 120% | viability ([11]; at 0.00122 µM, OCI-P5x cells, with rucaparib 20 µM, 100% = cells with rucaparib alone) 109% | viability ([11]; at 0.00488 µM, OCI-C5x cells, with rucaparib 10 µM, 100% = cells with rucaparib alone) 115% | viability ([11]; at 0.00488 µM, OCI-C5x cells, without rucaparib) 118% | viability ([11]; at 0.00488 µM, OCI-P5x cells, with rucaparib 20 µM, 100% = cells with rucaparib alone) 108% | viability ([11]; at 0.0195 µM, OCI-C5x cells, with rucaparib 10 µM, 100% = cells with rucaparib alone) 105% | viability ([11]; at 0.0195 µM, OCI-C5x cells, without rucaparib) 108% | viability ([11]; at 0.0195 µM, OCI-P5x cells, with rucaparib 20 µM, 100% = cells with rucaparib alone) 108% | viability ([11]; at 0.0195 µM, OCI-P5x cells, without rucaparib) 103% | viability ([11]; at 0.0781 µM, OCI-C5x cells, with rucaparib 10 µM, 100% = cells with rucaparib alone) 114% | viability ([11]; at 0.0781 µM, OCI-C5x cells, without rucaparib) 128% | viability ([11]; at 0.0781 µM, OCI-P5x cells, with rucaparib 20 µM, 100% = cells with rucaparib alone) 109% | viability ([11]; at 0.0781 µM, OCI-P5x cells, without rucaparib) 102% | viability ([11]; at 0.313 µM, OCI-C5x cells, with rucaparib 10 µM, 100% = cells with rucaparib alone) 117% | viability ([11]; at 0.313 µM, OCI-C5x cells, without rucaparib) 122% | viability ([11]; at 0.313 µM, OCI-P5x cells, with rucaparib 20 µM, 100% = cells with rucaparib alone) 114% | viability ([11]; at 0.313 µM, OCI-P5x cells, without rucaparib) 110% | viability ([11]; at 1.25 µM, OCI-C5x cells, with rucaparib 10 µM, 100% = cells with rucaparib alone) 119% | viability ([11]; at 1.25 µM, OCI-C5x cells, without rucaparib) 122% | viability ([11]; at 1.25 µM, OCI-P5x cells, with rucaparib 20 µM, 100% = cells with rucaparib alone) 109% | viability ([11]; at 1.25 µM, OCI-P5x cells, without rucaparib) 108% | viability ([11]; at 5 µM, OCI-C5x cells, with rucaparib 10 µM, 100% = cells with rucaparib alone) 117% | viability ([11]; at 5 µM, OCI-C5x cells, without rucaparib) 129% | viability ([11]; at 5 µM, OCI-P5x cells, with rucaparib 20 µM, 100% = cells with rucaparib alone) 105% | viability ([11]; at 5 µM, OCI-P5x cells, without rucaparib) 115%

Cc1cccc(-c2[nH]c(C(C)(C)C)nc2-c2ccc3c(c2)OCO3)n1
inactive: fold change ([12]; stronger effect = lower value, cell number ratio, induced over uninduced) 0.974 | z-score ([13]; MELAS cybrid survival, CellTiter-Glo 48 h, stronger effect = higher value) -0.251
3490: cell count ([12]; measured here: total cells with miR-34 induction, stronger effect = lower value)
active: AC50 [1] 3.72 µM | AC50 [2] 0.526 µM | AC50 [7] 6.62 µM | AC50 [8] 2.63 µM | AC50 [4] 2.95 µM | AC50 [6] 1.18 µM | IC50 [9] 3.72 µM
-1.59: z-score ([13]; Rieske KO mouse fibroblast survival, CellTiter-Glo 72 h)
0.464: fold change ([12]; measured here: relative caspase fold change +Dox/-Dox)
3590: cell count ([12]; measured here: total cells without miR-34 induction)

C=C1CCC2[C@](C)(CO)C(O)CC[C@]2(C)C1C/C=C1/C(=O)OCC1O (some centres not stated)
inactive: outcome [2] | outcome [7] | outcome [5]
active: AC50 [1] 16.6 µM | AC50 [8] 16.6 µM | AC50 [4] 13.2 µM | AC50 [6] 13.2 µM
